Reference: PubChem BioAssay (NCATS)
Several values for one entry are separate records, joined by “and”; a condition that tells them apart may be missing. Equal entries are not always repeated. Inconclusive results are not listed. Activity calls are given as the source filed them. Unless noted, calls follow the shape of the dose curve; as a rule, active = well fitted curve in the direction sought with a large enough effect; inconclusive = small, poorly fitted or top-dose-only effect, or another doubt; inactive = no such curve, though single readings can be large; an effect the other way counts as inactive or inconclusive.

Columns and labels:
[1] = qHTS Assay for Lipid Storage Modulators (AID 1519; calls by dose curve); conditions: Drosophila S3 cells, BODIPY lipid droplet/cell ratio, laser cytometry, cells loaded with oleic acid
Outline: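 Cells seeded at 5,000 per well were treated with compounds over a concentration series and loaded with oleic acid (400 uM, as added). Lipid droplet fluorescence (488 nm excitation, 500-530 nm channel) was read by laser-scanning cytometry and normalized to 20 uM Triacsin C.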

[2] = AP1 Signaling Pathway (AID 357; active = well fitted curve in either direction with a large enough effect, not every such curve was filed as active;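 also: ME-180 reporter cells stimulated with EGF at its EC50 level; % is scaled to controls: 0 for no effect and ±100 for the full control effect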); conditions: ME-180 AP-1-bla reporter, EGF-induced, beta-lactamase ratio, 5 h; at 7.69 µM (top of the series) unless noted
Outline: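 Read-out was the 460nm/530nm emission ratio (excitation 405nm) after CCF4 loading for 2.5 hours at room temperature. Cells carried an AP-1-driven beta-lactamase reporter, were stimulated with EC50 EGF plus compound for 5 hours, and AC50 values came from titrations.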

[3] = biological target: Cytochrome P450 1A2 (Homo sapiens) (UniProt P05177); experiment: p450-cyp1a2 (AID 410; calls by dose curve; also: potency is read from the fitted curve at half-maximal effect); conditions: recombinant CYP1A2, luciferin-ME demethylation, luminescence; series mostly up to 57 µM
Outline: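 O-Demethylation of luciferin 6' methyl ether by human CYP1A2 is monitored as luciferase luminescence. Substrate sits at Km (100uM); enzyme is 20nM. Values are scaled to 57 uM furafylline as maximal inhibition.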

[4] = NFAT Signaling Pathway (AID 444; active = well fitted curve in either direction with a large enough effect, not every such curve was filed as active;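 also: carbachol stimulus at about its EC50 of 1 µM final; % is scaled to controls: 0 for no effect and ±100 for the full control effect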); conditions: Jurkat NFAT-bla M1, carbachol, beta-lactamase ratio, 5 h; at 7.69 µM (top of the series) unless noted
Outline: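 Read-out: CCF4 FRET ratio (460 nm/530 nm) after 1 h RT dye loading, used for %activity and AC50 from titration series. Cells: Jurkat NFAT-β-lactamase/M1 line, treated with compound plus 1 uM carbachol for 5 h, 37 °C.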

[5] = Stat Signaling Pathway (AID 446; active = well fitted curve in either direction with a large enough effect, not every such curve was filed as active;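 also: ME-180 cervical cancer cells given 40 pM IL-6 alongside compound; SIE-controlled beta-lactamase reporter measured as 460/530 nm FRET emission ratio; % is scaled to controls: 0 for no effect and ±100 for the full control effect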); conditions: ME-180 (cervical carcinoma) SIE beta-lactamase reporter, IL-6 stimulated, 5 h; at 7.69 µM (top of the series) unless noted
Outline: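 Overnight-plated ME-180 cells bearing a STAT Inducible Element beta-lactamase reporter; 5 h co-exposure to compound and 40 pM IL-6; values normalized to 300 pM IL-6 and 125 nM JAK inhibitor controls.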

[6] = biological target: Glucocorticoid receptor (Homo sapiens) (UniProt P04150); experiment: GR-GFP Redistribution (AID 450;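 active = compounds whose dose series gives a full or clear partial fitted curve of increased nuclear translocation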; also: potency is read from the fitted curve at half-maximal effect); conditions: U2OS GR-GFP nuclear translocation, laser cytometry, 2 h
[7] = biological target: Glucocorticoid receptor (Homo sapiens) (UniProt P04150); experiment: GR-EFC Redistribution (AID 451; calls by dose curve; also: potency is read from the fitted curve at half-maximal effect); conditions: CHO-K1 GR-EFC translocation, beta-gal luminescence, 2 h
Outline: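 Translocation of GR-ED fusion to nuclear EA restores b-gal, read by luminescence after 1 h room-temperature detection. Engineered CHO-K1 biosensor cells, 1,000/well, exposed 2 h at 37 C to titrations up to 46 uM final.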

[8] = biological target: Mitogen-activated protein kinase 10 (Mus musculus) (UniProt Q61831); experiment: JNK3 AlphaScreen Assay (AID 530; active = well fitted curve in either direction with a large enough effect, not every such curve was filed as active;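 also: kinase came from lysate of stimulated human HepG2 cells; signal reports phosphorylation of biotinylated GST-cJun 1-79 at Ser73 with 10 µM ATP; % is scaled to controls: 0 for no effect and ±100 for the full control effect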); conditions: JNK3 lysate, c-Jun phosphorylation; series mostly up to 57.1 µM
Outline: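 qHTS titrations with 15 min compound pre-incubation before adding ATP (10 uM final). Read-out: AlphaScreen of Ser73-phosphorylated biotin-GST-cJun using HepG2 lysate JNK3 activated by IL-1β and TNFα.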

[9] = biological target: Cytochrome P450 3A4 (Homo sapiens) (UniProt P08684); experiment: qHTS Assay for Inhibitors and Substrates of Cytochrome P450 3A4 (AID 884); conditions: recombinant CYP3A4, Luciferin-PPXE luminescence; series mostly up to 57.1 µM; also: % is scaled to controls: 0 for no effect and ±100 for the full control effect; nearly all actives have a fitted effect of over 50% in size
Outline: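 Luminescent readout of luciferin produced by CYP3A4 (20 nM) dealkylation of Luciferin-PPXE, 25 uM (its KM). NADPH-driven reaction ran 60 min at RT after 10 min compound preincubation; data scaled to 57 uM ketoconazole as 100% inhibition.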

[10] = Confirmation and Secondary Assay for Modulators of Hemoglobin Beta Chain Splicing at IVS2 654 locus (AID 910); conditions: HeLa EGFP-654 splicing reporter, GFP fluorescence, 48 h; series mostly up to 38.3 µM;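 also: HeLa cells stably carrying EGFP split by mutant beta-globin IVS2-654 intron; % of control where 0% means no effect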
Outline: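 Readout: per-well total peak green fluorescence (488 nm ex, 500–520 nm em) from objects 5–250 µm, reflecting correct splicing of an EGFP-654 reporter. Compounds were applied for 2 days at 37 °C to overnight-plated HeLa EGFP-654 cells; controls were DMSO and 500 nM IVS2-654 PNA.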

[11] = Confirmation and Secondary Assay for Modulators of Hemoglobin Beta Chain Splicing at IVS2 705 locus (AID 930); conditions: HeLa EGFP-705 splicing reporter, GFP fluorescence, 48 h; series mostly up to 38.3 µM;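 also: HeLa cells stably expressing the EGFP-705 splicing reporter; GFP fluorescence per well restored by corrected splicing of the IVS2-705 intron in EGFP; % of control where 0% means no effect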
Outline: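 HeLa cells stably carrying EGFP interrupted by mutant beta-globin intron 2 (IVS2-705) treated 2 days at 37C with compound; 500 nM antisense PNA as control. Correct splicing read as total peak GFP intensity per well by laser-scanning cytometry.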

[12] = biological target: Ubiquitin carboxyl-terminal hydrolase 1 (Homo sapiens) (UniProt O94782); experiment: Inhibitors of USP1/UAF1: Pilot qHTS (AID 504865); conditions: purified USP1/UAF1, Ub-rhodamine cleavage fluorescence; series mostly up to 54.9 µM;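 also: rhodamine fluorescence freed from ubiquitin-rhodamine substrate followed over time; top concentration of the series differs between compounds; % is scaled to controls: 0 for no effect and ±100 for the full control effect; nearly all actives have a fitted effect of over 35% in size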
Outline: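 1nM USP1/UAF1 + cpd, 15 min RT; start w/ Ub-Rho 150nM final; kinetic FL 480/540 nm, 6 reads q60 s. Buffer 50mM HEPES pH 7.8, 0.5mM EDTA, 1mM TCEP, 0.01% Tween-20, 0.1 mg/ml BSA.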

[13] = biological target: 3',5'-cyclic-AMP phosphodiesterase 4B (Homo sapiens) (UniProt Q07343); experiment: qHTS Assay for Inhibitors of PDE-IV (AID 607; active = well fitted activation curve with a large enough effect in the main read-out, with a control signal flat, not every such curve was filed as active; also: % of control where 0% means no effect); conditions: HEK293 ACTOne CNG channel cells, membrane potential fluorescence; series mostly up to 22.9 µM
Outline: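 Live HEK293 cells with a modified cyclic nucleotide-gated (CNG) channel report intracellular cAMP via membrane-potential dye fluorescence (ex 535/em 590 nm). Endogenous PDE-IV was targeted. Compounds were tested at up to 22.9 uM final; RO 20-1724 100 uM served as control.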

[14] = biological target: DNA dC->dU-editing enzyme APOBEC-3G (Homo sapiens) (UniProt Q9HC16); experiment: qHTS for inhibitors of Vif-A3G interactions: Validation (AID 588379); conditions: Vif-A3G protein interaction assay; series mostly up to 46.1 µM; also: 0% is about no effect
Outline: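 Yellow fluorescence (Ex 488, Em 500-530) of Vif-coexpressing HeLa A3G-eYFP cells, scanned by Acumen cytometer, reports blocked A3G degradation. Cells plated at 700/well overnight at 37 deg C before compound addition, then a further overnight compound incubation at 37 deg C.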

[15] = measured here: cell count channel max response
[16] = measured here: lipid channel max response

Glucocorticoid receptor (Homo sapiens), sequence (P04150 whole entry, looked up, the tested form may be a part): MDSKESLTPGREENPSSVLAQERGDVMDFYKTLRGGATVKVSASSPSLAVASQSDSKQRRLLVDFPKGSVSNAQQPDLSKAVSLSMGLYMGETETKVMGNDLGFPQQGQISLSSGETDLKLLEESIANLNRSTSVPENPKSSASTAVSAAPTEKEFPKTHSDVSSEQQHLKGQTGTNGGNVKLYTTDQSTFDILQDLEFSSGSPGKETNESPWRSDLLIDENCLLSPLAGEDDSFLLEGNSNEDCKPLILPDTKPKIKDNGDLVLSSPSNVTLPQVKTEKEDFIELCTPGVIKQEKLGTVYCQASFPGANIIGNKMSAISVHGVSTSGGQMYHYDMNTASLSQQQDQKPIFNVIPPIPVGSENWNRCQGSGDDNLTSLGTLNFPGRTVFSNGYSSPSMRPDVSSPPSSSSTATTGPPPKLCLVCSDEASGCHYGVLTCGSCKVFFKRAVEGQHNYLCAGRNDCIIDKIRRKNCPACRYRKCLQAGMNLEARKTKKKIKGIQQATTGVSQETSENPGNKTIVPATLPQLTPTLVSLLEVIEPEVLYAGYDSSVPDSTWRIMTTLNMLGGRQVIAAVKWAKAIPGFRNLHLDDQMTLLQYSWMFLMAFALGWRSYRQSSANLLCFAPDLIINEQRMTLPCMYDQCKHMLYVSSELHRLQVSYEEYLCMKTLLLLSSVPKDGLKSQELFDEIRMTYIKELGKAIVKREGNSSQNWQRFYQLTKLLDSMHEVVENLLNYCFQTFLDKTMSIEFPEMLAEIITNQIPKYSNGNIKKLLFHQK
Ubiquitin carboxyl-terminal hydrolase 1 (Homo sapiens), sequence (O94782 whole entry, looked up): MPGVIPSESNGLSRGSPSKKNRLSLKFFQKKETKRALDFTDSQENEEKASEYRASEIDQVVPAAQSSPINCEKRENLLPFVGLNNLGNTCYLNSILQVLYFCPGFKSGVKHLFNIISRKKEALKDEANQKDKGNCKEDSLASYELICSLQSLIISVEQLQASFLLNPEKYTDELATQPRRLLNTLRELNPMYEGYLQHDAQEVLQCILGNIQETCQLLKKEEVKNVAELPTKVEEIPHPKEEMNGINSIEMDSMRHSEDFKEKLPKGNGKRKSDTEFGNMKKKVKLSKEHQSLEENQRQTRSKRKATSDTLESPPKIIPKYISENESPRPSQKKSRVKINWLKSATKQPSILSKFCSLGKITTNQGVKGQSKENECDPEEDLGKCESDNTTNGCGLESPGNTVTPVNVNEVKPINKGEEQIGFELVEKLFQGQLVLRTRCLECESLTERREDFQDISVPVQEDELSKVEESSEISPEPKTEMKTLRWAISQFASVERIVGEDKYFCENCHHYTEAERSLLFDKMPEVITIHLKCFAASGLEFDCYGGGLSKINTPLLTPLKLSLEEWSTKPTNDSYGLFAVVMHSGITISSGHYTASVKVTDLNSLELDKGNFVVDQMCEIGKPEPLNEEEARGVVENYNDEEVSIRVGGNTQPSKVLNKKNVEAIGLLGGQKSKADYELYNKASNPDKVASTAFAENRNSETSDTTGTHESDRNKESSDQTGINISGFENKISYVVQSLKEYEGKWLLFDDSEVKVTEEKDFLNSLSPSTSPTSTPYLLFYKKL
3',5'-cyclic-AMP phosphodiesterase 4B (Homo sapiens), sequence (Q07343 whole entry, looked up): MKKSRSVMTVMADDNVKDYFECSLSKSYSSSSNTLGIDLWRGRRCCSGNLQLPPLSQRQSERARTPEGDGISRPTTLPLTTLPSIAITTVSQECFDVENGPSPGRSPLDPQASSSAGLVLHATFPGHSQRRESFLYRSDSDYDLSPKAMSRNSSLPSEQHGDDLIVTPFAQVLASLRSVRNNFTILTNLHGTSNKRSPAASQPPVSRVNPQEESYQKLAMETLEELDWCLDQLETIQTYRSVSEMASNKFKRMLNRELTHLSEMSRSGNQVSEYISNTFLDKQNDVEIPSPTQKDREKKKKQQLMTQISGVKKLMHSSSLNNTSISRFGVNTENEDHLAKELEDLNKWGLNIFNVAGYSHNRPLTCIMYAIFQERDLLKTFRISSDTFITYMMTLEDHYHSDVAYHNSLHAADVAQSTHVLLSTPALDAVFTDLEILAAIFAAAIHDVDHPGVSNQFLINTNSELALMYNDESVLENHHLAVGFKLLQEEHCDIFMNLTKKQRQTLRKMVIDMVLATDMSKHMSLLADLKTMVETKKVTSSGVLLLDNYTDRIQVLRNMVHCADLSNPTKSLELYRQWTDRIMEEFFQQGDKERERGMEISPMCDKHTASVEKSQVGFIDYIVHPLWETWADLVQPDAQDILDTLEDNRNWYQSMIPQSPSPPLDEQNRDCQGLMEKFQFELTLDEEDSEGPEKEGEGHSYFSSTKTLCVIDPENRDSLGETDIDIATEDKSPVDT
Cytochrome P450 3A4 (Homo sapiens), sequence (P08684 whole entry, looked up): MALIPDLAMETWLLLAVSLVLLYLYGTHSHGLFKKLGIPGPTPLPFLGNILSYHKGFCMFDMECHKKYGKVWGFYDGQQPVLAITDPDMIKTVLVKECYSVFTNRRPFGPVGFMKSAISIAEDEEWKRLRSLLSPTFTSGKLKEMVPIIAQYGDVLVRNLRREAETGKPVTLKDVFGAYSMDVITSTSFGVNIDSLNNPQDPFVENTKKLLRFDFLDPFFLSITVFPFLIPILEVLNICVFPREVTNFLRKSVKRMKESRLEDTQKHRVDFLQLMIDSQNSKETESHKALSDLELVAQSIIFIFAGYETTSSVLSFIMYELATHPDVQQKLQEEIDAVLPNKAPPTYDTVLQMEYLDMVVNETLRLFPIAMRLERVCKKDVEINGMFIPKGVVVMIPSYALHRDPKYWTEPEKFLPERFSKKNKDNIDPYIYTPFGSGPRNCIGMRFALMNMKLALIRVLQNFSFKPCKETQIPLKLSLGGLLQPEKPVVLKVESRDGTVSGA
DNA dC->dU-editing enzyme APOBEC-3G (Homo sapiens), sequence (Q9HC16 whole entry, looked up): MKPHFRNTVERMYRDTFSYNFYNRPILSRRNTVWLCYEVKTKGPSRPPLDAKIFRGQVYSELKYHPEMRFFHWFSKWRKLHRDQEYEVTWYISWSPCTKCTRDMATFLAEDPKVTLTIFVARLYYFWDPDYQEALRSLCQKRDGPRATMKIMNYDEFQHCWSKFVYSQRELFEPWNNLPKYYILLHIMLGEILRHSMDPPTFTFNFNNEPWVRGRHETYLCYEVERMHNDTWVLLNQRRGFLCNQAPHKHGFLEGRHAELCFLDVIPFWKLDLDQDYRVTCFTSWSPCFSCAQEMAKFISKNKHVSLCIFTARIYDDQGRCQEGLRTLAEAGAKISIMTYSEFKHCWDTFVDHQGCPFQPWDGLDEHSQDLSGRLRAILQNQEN
Cytochrome P450 1A2 (Homo sapiens), sequence (P05177 whole entry, looked up): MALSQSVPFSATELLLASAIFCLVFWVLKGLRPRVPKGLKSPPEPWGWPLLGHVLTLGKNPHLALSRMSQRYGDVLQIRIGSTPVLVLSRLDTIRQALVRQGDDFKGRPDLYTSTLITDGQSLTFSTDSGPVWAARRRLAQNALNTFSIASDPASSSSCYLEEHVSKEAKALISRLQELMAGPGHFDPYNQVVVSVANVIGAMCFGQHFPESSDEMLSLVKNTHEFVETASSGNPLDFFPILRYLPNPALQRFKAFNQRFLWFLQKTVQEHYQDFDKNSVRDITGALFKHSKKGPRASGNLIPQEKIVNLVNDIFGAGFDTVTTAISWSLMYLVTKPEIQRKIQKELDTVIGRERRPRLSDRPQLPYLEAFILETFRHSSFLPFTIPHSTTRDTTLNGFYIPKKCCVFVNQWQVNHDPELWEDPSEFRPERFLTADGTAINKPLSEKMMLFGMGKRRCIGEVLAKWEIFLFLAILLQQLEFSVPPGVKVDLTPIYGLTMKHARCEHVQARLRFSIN

SMILES	activity change, negative = inhibition ([1]; at 57.5 µM (top of the series))	max response [1, 15]	max response [1, 16]	activity change, negative = inhibition [2]	Potency [3]	activity change, negative = inhibition [4]	activity, negative = inhibition [5]	Potency [6]	Potency [7]	Potency [8]	Potency [9]	Potency [10]	outcome [11]	activity change, negative = inhibition ([1]; at 25.7 µM (top of the series))	Potency [12]	Potency [13]	outcome [14]
Nc1ccc(C(=O)O)c(O)c1 (tested in a mixture with another compound)	15.3% (inactive)	6.65%	22.7%														
CC(=O)Oc1ccccc1C(=O)Oc1ccccc1C(=O)O	-0.43% (inactive)	-2.66% and 0.474%	-5.13% and 0.698%	6.88% [at 17.2 µM] (inactive)	12.6 µM (active)	3.91% [at 17.2 µM] (inactive)	8.87% [at 17.2 µM] (inactive)	> 20.6 µM (inactive)	> 20.6 µM (inactive)	inactive	inactive	inactive	inactive	-1.86% (inactive)	inactive		
Cc1[nH]ccc2c1[nH]c1cc(=O)ccc12	6.27% (inactive)	11.1% and 0.549%	9.17% and 10.7%			-37.6% [at 17.2 µM] (inactive)	4.88% [at 17.2 µM] (inactive)	> 20.6 µM (inactive) and > 46 µM (inactive)	> 20.6 µM (inactive) and > 46 µM (inactive)	inactive		inactive	inactive	-0.514% (inactive)	inactive	inactive	inactive
